Rab9 prom act: Rab9 promoter activation. Huh7 Rab9 promoter-luciferase reporter, luminescence, 24 h. Potency, µM (titrated, usually from 9.22 µM), most hits filed as activators. 2.8% of 320,000 active. AID 485297; further: nearly all actives have a fitted effect of over 60% in size
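Stable Rab9-luc Huh7, 1500 cells/well, 2 h settle; cmpd in DMSO, 24 h, 37 °C/5% CO2; luciferase reagent 10 min RT; luminescence.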
SMN2 splice up: enhancers of SMN2 splice variant expression | 2.8% of 210,000 active | HEK293 SMN2-luciferase splicing reporter, luminescence, 30-36 h | Potency, µM (series often up to 46.1 µM), hits mostly activators | AID 1458; further: nearly all actives have a fitted effect of over 55% in size
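HEK293 cells carry an SMN2 […]–luciferase reporter in which exon 7 inclusion puts luciferase in frame. Cells were plated 10-12 h before compound addition, then incubated 30-36 h at 37C. ONE-Glo luminescence was read; sodium butyrate at 4.5 mM final served as control.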
ELG1 genotoxic: induces genotoxicity in HEK293T cells with luciferase-tagged ELG1; HEK293T ELG1-luciferase reporter, luminescence, 16 h; Potency, µM (titrated, usually from 46 µM), actives largely listed as activators; 1.3% of 330,000 active; further: nearly all actives have a fitted effect of over 60% in size
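Step 1: seed 2,000 HEK293T ELG1-luciferase cells per well. Step 2: add compound or DMSO, incubate 16 hr at 37 °C. Step 3: ONE-Glo, 30 min at room temperature, read luminescence.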
ELG1 repair inh: ELG1-dependent DNA repair inhibition; HEK293T ELG1-luciferase reporter, luminescence, 16 h; DNA damage induced by 5-fluorouridine; Potency, µM (titrated, usually from 46.1 µM), hits mostly inhibitors; 2.3% of 330,000 active; further: nearly all actives have a fitted effect of over 55% in size
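DMSO vehicle served as the neutral condition. Each well held 2,000 cells given 5-fluorouridine plus compound; after 16 hr at 37 °C/5% CO2, ONE-Glo was added and luciferase measured 30 min later.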
NPC1 prom act: NPC1 promoter activation. Huh7 NPC1 promoter luciferase reporter, 24 h. Potency, µM (series often up to 9.22 µM), usual class: activators. 2.4% of 320,000 active. AID 485313; further: nearly all actives have a fitted effect of over 60% in size
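Readout is luciferase luminescence, reflecting NPC1 promoter activation in stably transfected Huh7 cells after 24 h compound exposure at 37 °C in reduced-serum medium with 10% FBS.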
FLuc counter: firefly luciferase modulation, counter-screen for miR-21 project; AID 588342; purified FLuc, Km substrates, luminescence inhibition; 6.9% of 360,000 active; P08659; Potency, µM (series often up to 57.5 µM), usual class: inhibitors; further: nearly all actives have a fitted effect of over 55% in size
Target sequence (P08659 whole entry, looked up): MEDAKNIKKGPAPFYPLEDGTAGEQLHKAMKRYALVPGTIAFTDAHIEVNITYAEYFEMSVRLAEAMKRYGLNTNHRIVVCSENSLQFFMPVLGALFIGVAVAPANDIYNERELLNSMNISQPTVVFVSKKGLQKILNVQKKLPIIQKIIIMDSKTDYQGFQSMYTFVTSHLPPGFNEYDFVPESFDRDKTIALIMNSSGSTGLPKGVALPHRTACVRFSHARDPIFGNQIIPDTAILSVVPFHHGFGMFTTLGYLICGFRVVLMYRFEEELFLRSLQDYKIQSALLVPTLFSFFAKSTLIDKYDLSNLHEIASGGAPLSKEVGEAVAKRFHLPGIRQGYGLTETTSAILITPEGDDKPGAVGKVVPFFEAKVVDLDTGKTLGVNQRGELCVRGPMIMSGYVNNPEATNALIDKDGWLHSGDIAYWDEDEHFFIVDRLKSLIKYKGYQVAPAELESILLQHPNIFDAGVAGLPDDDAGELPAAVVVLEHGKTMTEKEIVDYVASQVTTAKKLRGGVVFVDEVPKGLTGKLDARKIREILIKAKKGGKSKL
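Purified P. pyralis luciferase, 10 nM final, with Km-level 10 uM D-luciferin and 10 uM ATP in 50 mM Tris acetate pH 7.5, 10 mM Mg acetate, 0.01% Tween-20, 0.05% BSA; 6-point qHTS titration about 60 µM downward; luminescence read.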
A number is an active result; . = inactive; ? = inconclusive; / = not tested or not shown; [ ] = remark or other dose. In the library only some 9.2% were active in any assay of this set; here they are far more common. The call rests on the fitted dose curve; in most records, active means well fitted curve in the direction sought with a large enough effect; inconclusive means small, poorly fitted or top-dose-only effect, or another doubt; inactive means no such curve, though single readings can be large; an effect the other way counts as inactive or inconclusive.

SMILES | Rab9 prom act | SMN2 splice up | ELG1 genotoxic | ELG1 repair inh | NPC1 prom act | FLuc counter
c1ccc(-c2noc(-c3ccc4c(c3)OCO4)n2)nc1 | ? | 0.5µM | ? | ? | ? | 0.24µM
COc1ccc(-c2cn3nc(N4CCCC(C(=O)Nc5ccc(Cl)cc5C)C4)sc3n2)cc1 (stereo unspecified) | / | / | / | / | / | .
C=CCN(c1ccccc1OC)S(=O)(=O)c1cccc(C(=O)NC2=NCCS2)c1 | / | / | . | 23µM | / | /
COc1ccc(OC)c(NC(=O)CSc2nnnn2-c2ccc3c(c2)OCO3)c1 | . | 35.5µM | . | . | . | .
COc1ccccc1NC(=O)C1CCCN(c2ncnc3c2nc2n3CCCCC2)C1 (stereo unspecified) | . | / | . | 21µM | . | .
CCOc1ccc(NC(=O)CN(c2ccc(OC)cc2)S(C)(=O)=O)cc1 | . | . | 16µM | ? | ? | 21µM
CS(=O)(=O)N1CCc2cc(C(=O)NCCc3ccccc3)ccc21 | / | 13µM | / | / | / | ?
O=C(O)c1ccccc1Cl | / | . | / | / | / | /
CC1CCN(CCc2nc3cc(NC(=O)C(C)C)ccc3n2C)CC1 | . | / | . | . | . | .
CCc1nc(Nc2ccc3c(c2)OCCO3)c2oc3ccccc3c2n1 | . | . | . | ? | . | 26.9µM
COc1ccc(-c2ccc3c(N)c(C(=O)c4ccc(OC)c(OC)c4)sc3n2)cc1 | . | . | . | ? | . | .
O=C1C2C3C=CC(C3)C2C(=O)N1c1cccc(-c2nc3ccccc3o2)c1 (stereo unspecified) | . | ? | . | . | . | .
CC(C)(C)c1ccc(Oc2ccc(NC(=O)c3cccs3)cn2)cc1 | . | / | . | 6.5µM | . | ?
N#CC1(c2ccc(NC(=O)c3ccccc3F)cc2)CCCC1 | 0.79µM | 2.8µM | 1.8µM | ? | 0.63µM | 1.9µM
Cc1ccc(SCCN2CCC(C(C)(C)C)CCC2=O)cc1 (stereo unspecified) | . | / | . | ? | . | ?
Cc1oc(=O)c(NC(=O)c2ccc(Cl)cc2)cc1C(=O)c1ccccc1 | . | . | . | ? | . | .
CC(CCc1ccccc1)NS(=O)(=O)c1ccccc1F (stereo unspecified) | . | / | . | . | . | .
CCOC(=O)N1CCC(NC(=O)c2ccc3c(c2)N(Cc2ccc(F)cc2)CCS3)CC1 | . | . | . | 18µM | . | .
COc1cccc(NC(=O)CSc2nnc(-c3cc(C)n(-c4ccccc4)c3C)o2)c1 | . | . | . | ? | . | 12µM
O=S(=O)(/N=C(/Nc1nc2ccccc2s1)c1ccccc1)c1ccccc1 | ? | / | . | ? | . | /
COc1cc(NC(=O)CCc2c(C)nc3c4c(C)cc(C)nc4nn3c2C)cc(OC)c1 | / | . | / | / | / | .
CC(C)c1ccc(C(=O)N/N=C/c2cccc(Cl)c2Cl)cc1 | ? | . | . | ? | ? | 8.49µM
Cc1csc(NC(=O)C2COc3ccccc3O2)n1 (stereo unspecified) | 0.447µM | ? | 0.517µM | ? | ? | 1.2µM
Cc1ccnc(NS(=O)(=O)c2ccc(NC(=O)C3COc4ccccc4O3)cc2)n1 (stereo unspecified) | . | / | . | . | . | .
Cc1cccc(NC(=S)N2CCCCC2c2cccnc2)c1C (stereo unspecified) | . | / | . | . | . | .
SMILES | Rab9 prom act | SMN2 splice up | ELG1 genotoxic | ELG1 repair inh | NPC1 prom act | FLuc counter
CC(C(=O)NCc1ccc(Cl)cc1)n1ccc2cc(S(=O)(=O)N3CCCC3)ccc21 (stereo unspecified) | / | / | / | / | / | .
CC(/C=N/NC(=O)c1ccc2nc(C)[nH]c2c1)=C\c1ccccc1 | . | . | . | . | . | 8.5µM
S=C(Nc1ccccc1)Nc1ccc(Cl)cc1Cl | ? | . | 21µM | . | 3.2µM | 27µM
CCOCCc1nnc(NC(=O)c2cc(OC)c(OC)c(OC)c2)s1 | . | 15.8µM | . | . | . | .
CC1CCCCN1C(=O)CN1C(=O)CSc2ccc(S(=O)(=O)N3CCOCC3)cc21 (stereo unspecified) | . | / | .[9.26 µM] | . | . | .
O=Cc1ccc(CO)o1 | / | . | / | / | / | /
O=c1c2c(nc3cc(-c4ccccc4)[nH]n13)CCS2 | 2.8µM | ? | ? | ? | 4µM | 9.5µM
Cc1ccc2nc(NC(=O)c3ccc(Br)o3)sc2c1 | 1.12µM | / | ? | ? | 1.41µM | 1.35µM
CCc1cc2cc(C(=O)N3CCN(c4ccccc4)CC3)sc2s1 | . | . | . | . | . | .
c1ccc2c(-c3c[nH]c4ccccc34)c3ccccc3nc2c1 | . | . | . | ? | . | .
COc1ccc(CCNc2cc(C)nc3c(-c4ccccc4OC)cnn23)cc1OC | . | / | . | ? | . | .
O=C(NCCOc1ccccc1)C1CCCCC1 | 3.2µM | 20µM | ? | ? | ? | ?
Nc1cc(=O)[nH]c(SCC(=O)Nc2ccc(Cl)c(Cl)c2)n1 | . | . | . | . | . | .
COc1ccc(/C=N/NC(=O)c2ccc3nc[nH]c3c2)cc1 | . | / | . | ? | . | 21.3µM
CCCCC(=O)Nc1nc(C)c(-c2csc(Nc3cc(OC)ccc3OC)n2)s1 | . | . | . | 18µM | . | .
CCN(CC)c1ccc2c(c1)C(=O)N(C)C2=O | . | . | ? | ? | . | ?
COc1cccc(-c2csc(N3CCN(C(=O)C4CCCCC4)CC3)n2)c1 | . | . | . | ? | . | .
CCN=c1scc(-c2ccc(F)cc2)n1/N=C/c1ccccn1 | 3.16µM | 12.6µM | 10.3µM | ? | 2.51µM | 9.53µM
Cc1c(C(=O)NCc2c(F)cc(F)cc2F)oc2ccc(S(=O)(=O)N3CCOCC3)cc12 | . | / | . | 29µM | . | .
O=C1CC[C@@H](OCc2ccccc2)CCN1CC[C@H](Sc1ccccc1)c1ccccc1 | . | / | . | ? | . | ?
Oc1cc(Nc2ccncc2)cc2cccnc12 | . | / | . | . | . | .
CCOc1ccc(Nc2cc(C)nc(N3CCOCC3)n2)cc1 | . | . | . | . | . | .
NC(=O)c1cc2ccc(O)cc2oc1=Nc1ccccc1 | . | . | . | 2.3µM | ? | .
Cc1nnc2n(-c3ccccc3)c(=O)c3c4c(sc3n12)CC(C)CC4 (stereo unspecified) | . | 22µM | . | . | . | .
O=C(Nc1ccc(Cn2cccn2)cc1)c1ccc(COc2cccc(Br)c2)cc1 | 0.501µM | 12.6µM | ? | ? | 0.562µM | 15.1µM
SMILES | Rab9 prom act | SMN2 splice up | ELG1 genotoxic | ELG1 repair inh | NPC1 prom act | FLuc counter
Cc1ccc(C(=O)CSc2ncnc3ccccc23)o1 | 3.98µM | . | . | ? | 3.98µM | 13.5µM
CCCCN(C)C(=O)c1cn(C)c2ccc(S(=O)(=O)N3CCC(C)CC3)cc2c1=O | . | . | . | . | . | .
CCOc1ccc(CCNc2ncnc3onc(-c4ccc(F)cc4)c23)cc1OCC | / | / | / | / | / | .
COC(=O)c1c(NC(=O)c2cc(=O)c3cc(C)cc(C)c3o2)sc2c1CCC2 | / | . | / | / | / | .
O=C(NC1CCCCC1)c1ccc2c(c1)N(Cc1ccccc1F)C(=O)c1ccccc1S2 | / | / | / | / | / | .
CCN(CC(=O)Nc1ccc2c(c1)OCCO2)C(=O)/C=C/c1ccc(OC)cc1OC | . | / | ? | . | . | 15µM
Cc1ccc(N=CC2=C(O)CC(C)(C)CC2=O)nc1 | . | . | . | . | . | 24µM
COc1ccc(CNC(=O)c2cc(-c3cccs3)on2)cc1 | . | . | . | ? | . | .
CCC(=O)N1CCC(NC(=O)Nc2ccc(OC(F)(F)F)cc2)CC1 | . | / | . | ? | . | .
O=C(NCc1ccc(Cl)cc1)c1ccc2oc(=O)n(Cc3ccccc3)c2c1 | / | / | / | / | / | .
CCN1CCN(CCC(=O)Nc2ccc(C)cc2)CC1 | . | / | . | . | . | .

High-throughput results: PubChem, National Center for Advancing Translational Sciences (NCATS)
